a7 integrin act: activates integrin-mediated alleviation for muscular dystrophy. Potency, µM (top dose mostly 38.3 µM), inactives show at the top dose activation, actives largely listed as activators. alpha7betagal myoblasts, beta-gal FDG fluorescence, 48 h. AID 624291. 350,000 tested, 0.064% active;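 note: 100% = response of the positive control SU9516; nearly all actives have a fitted effect of over 60% in size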
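alpha7betagal+/- myoblasts (passage 13, 250/well) treated 48 h at 37C with compounds at 1:260 dilution of DMSO stock. Lysed, then beta-galactosidase activity read as FDG fluorescence (ex 480/em 540) after 30 min, with pre-read for autofluorescence.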
Mito fusion act: mitochondrial division inhibition or fusion activation; S. cerevisiae fusion-defective mutant growth rescue, CellTiterGlo 48 h; Potency, µM (titrated, usually from 46.1 µM), for the others: at the top dose growth rescue (activation), hits mostly activators; 320,000 tested, 0.23% active; AID 485298; note: % of control where 0% means no effect; nearly all actives have a fitted effect of over 45% in size
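Luminescent cell viability in 1536-well qHTS format served as the measure of rescued growth in ts fusion-mutant S. cerevisiae cultured on non-fermentable YPEG for 48 hours at 37C.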
uPA surface inh: blocks generation of uPA at the cell surface. AID 540303. 330,000 tested, 0.31% active. Potency, µM (series often up to 38.3 µM), inactives show at the highest dose activity change, negative = inhibition, actives largely listed as inhibitors. cell surface uPA generation assay, qHTS; active = well fitted inhibition curve with a large enough effect; inconclusive = small, poorly fitted or top-dose-only effect; inactive = no such curve, though single readings can be large or run the other way; tested in mouse RAW 264.7 cells; note: % is set by controls: 0 for no effect and ±100 for the full control effect; nearly all actives have a fitted effect of over 55% in size
BCR signal inh: inhibitors of chronic active B-cell receptor signaling; ABC-DLBCL IkBa-CBG/CBR reporter, luminescence ratio, 4 h; Potency, µM (top dose mostly 46.1 µM), for the others: top-dose activity change, negative = inhibition, most hits filed as inhibitors; 340,000 tested, 0.05% active; active = well fitted inhibition curve with a large enough effect in the signal ratio, with a control signal flat, not every such curve was filed as active; inconclusive = small, poorly fitted or top-dose-only effect, or effect the other way, or a change in a side signal; the % refers to the signal ratio;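 note: plate controls were basal doxycycline-induced cells for no effect and cells given 10 µM MG132 for full effect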
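TMD8 human ABC-DLBCL cells with doxycycline-inducible IκBα–green luciferase fusion and unfused red luciferase, in 0.5% FBS medium; compounds up to 46 uM, 4 h at 37C. Green/red luminescence ratio, filter-overlap corrected, fitted to concentration-response curves.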
VP16 counter: inhibits Gal4-VP16 luciferase reporter, ROR gamma counter-screen. 310,000 tested, 3.5% active. Drosophila S2 Gal4-VP16 UAS-luciferase, luminescence, 20 h. Potency, µM (top dose mostly 53.6 µM), inactives show top-dose activity, negative = inhibition, most hits filed as inhibitors. AID 2546;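 note: Gal4-VP16 expression switched on by copper sulfate through the metallothionein promoter; % is set by controls: 0 for no effect and ±100 for the full control effect; nearly all actives have a fitted effect of over 50% in size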
RORg inh: inhibitors of mouse ROR gamma transcriptional activity. Drosophila S2 Gal4-RORgamma UAS-luciferase reporter, 20 h. Potency, µM (highest dose often 53.6 µM), inactives show top-dose activity change, negative = inhibition, actives largely listed as inhibitors. 310,000 tested, 5.4% active. P51450; note: % is set by controls: 0 for no effect and ±100 for the full control effect; nearly all actives have a fitted effect of over 60% in size
Target sequence (P51450 whole entry, looked up, the tested form may be a part): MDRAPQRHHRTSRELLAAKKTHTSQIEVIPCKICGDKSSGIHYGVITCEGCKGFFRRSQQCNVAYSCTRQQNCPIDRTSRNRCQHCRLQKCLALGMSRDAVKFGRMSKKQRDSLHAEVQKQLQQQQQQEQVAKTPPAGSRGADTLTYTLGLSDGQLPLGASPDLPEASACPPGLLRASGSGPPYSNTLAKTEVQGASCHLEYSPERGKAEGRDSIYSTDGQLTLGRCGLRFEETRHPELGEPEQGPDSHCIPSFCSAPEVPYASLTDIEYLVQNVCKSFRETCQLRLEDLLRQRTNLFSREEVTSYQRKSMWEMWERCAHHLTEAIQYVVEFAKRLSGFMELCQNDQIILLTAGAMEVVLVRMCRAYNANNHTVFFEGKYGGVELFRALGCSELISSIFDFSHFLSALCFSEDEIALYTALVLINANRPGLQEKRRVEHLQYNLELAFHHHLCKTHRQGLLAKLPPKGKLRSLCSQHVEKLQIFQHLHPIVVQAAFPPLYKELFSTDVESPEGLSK
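A Gal4/UAS one-hybrid system in insect cells: metallothionein-promoter Gal4–ROR gamma fusion plus Photinus luciferase reporter. Copper sulfate 700 uM final, 20 hr ambient incubation, luminescent detection after 10 min with reagent.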
Starred values were filed as active, the others as inactive; u = inconclusive; x = not tested or not shown; [ ] = dose if it differs, or a comment. Shown are actives, neighbours in structure and some others; about 5.5% of the full set was active somewhere. Unless noted, calls come from the whole dose curve; as a rule, active = well fitted curve in the direction sought with a large enough effect; inconclusive = small, poorly fitted or top-dose-only effect, or another doubt; inactive = no such curve, though single readings can be large; an effect the other way counts as inactive or inconclusive. Potency is the fitted concentration of half-maximal effect.

SMILES	a7 integrin act	Mito fusion act	uPA surface inh	BCR signal inh	VP16 counter	RORg inh
CCN1CCN(Cc2ccc(NC(=O)c3ccc(C)c(NC(=O)c4cccc5[nH]ccc45)c3)cc2C(F)(F)F)CC1	-56.0%	-2.3%	-63.8%	u	-13.3%	6.31µM*
CC12CCC(C(=NO)C1=O)C2(C)C (stereo not given)	-13.6%	x	5.0%	x	x	x
C(=N\Nc1nc2ccccc2[nH]1)/c1ccc2ncccc2c1	4.0%	-2.0%	-3.4%	u	-28.4%	-44.2%
Cc1scc(C(=O)N/N=C/c2ccco2)c1C	-10.3%	-5.7%	-6.3%	u	-5.0%	-37.7%
Nc1ccc2nc(-c3ccccc3)[nH]c2c1	-5.0%	-3.6%	-13.1%	u	u	12.6µM*
C(=N\N1CCN(C2c3ccccc3-c3ccccc32)CC1)/c1ccccn1	27.9%	-4.9%	-1.2%	5.0%	u	7.08µM*
CCOc1ccc(-c2n[nH]c(=S)n2Cc2ccccc2)cc1	0.0%	-4.0%	33.0%	-0.7%	5.62µM*	6.31µM*
COc1ccc(S(=O)(=O)N2CCN(C(=O)c3ccc(COc4ccccc4)o3)CC2)cc1	1.5%	x	x	x	x	x
Cc1ccc(NC(=O)COc2ccccc2[N+](=O)[O-])nc1	5.1%	3.9%	-9.9%	-3.9%	u	6.31µM*
S=c1[nH]nc(-c2cccc(Cl)c2)n1Cc1ccccc1	17.7%	27.5%	4.5%	0.1%	2.51µM*	2.51µM*
CCOC(=O)CSc1nnc([C@H](Cc2ccccc2)NC(=O)OC(C)(C)C)o1	18.4%	3.7%	x	5.4%	-2.7%	-6.9%
COCCOC(=O)C1=C(C)NC(=O)NC1c1ccc(-c2cc(Cl)ccc2Cl)o1 (stereo not given)	3.3%	14.1%	2.9%	-32.3%	4.5%	12.1%
O=[N+]([O-])c1ccc(N2CCN(c3ccc([N+](=O)[O-])cc3CO)CC2)c(CO)c1	-41.2%	0.6%	-7.1%	0.2%	6.31µM*	u
CC(=O)c1ccc(S(=O)(=O)N2CCC(NC(=O)c3ccccc3)CC2)cc1	20.8%	2.4%	8.8%	-0.6%	-1.5%	9.2%
O=C1OCCC1N(C(=O)C1CC1)c1cccc(Cl)c1 (stereo not given)	x	x	x	x	-3.8%	-3.4%
CCCCN1C(=S)NC[C@@H]1Cc1cccc2ccccc12	15.6%	1.3%	6.3%	u	11.2µM*	3.16µM*
CN(C)c1ccc(-c2nnc(-c3ccccc3F)o2)cc1	-5.2%	-1.3%	u	u	u	11.2µM*
CCN1CCN(CCC(=O)Nc2ccc(F)c(F)c2)CC1	-16.5%	2.2%	2.1%	-2.0%	12.7%	21.0%
CC(=O)c1ccc(N2CCN(c3ncnc4c3c(-c3ccccc3)cn4-c3ccc(C)c(Cl)c3)CC2)cc1	x	x	x	-1.4%	x	x
CCOCCN1CCN(c2c(CC)c(C)nc3cc(-c4cc(OC)cc(OC)c4)nn23)CC1	-9.5%	-1.4%	-3.0%	u	-15.2%	u
CC(=O)Nc1ccc(NC(=O)Cc2ccc(-c3ccccc3)cc2)cc1	u	-0.8%	-0.4%	u	-3.7%	17.0%
CC(C)c1ccccc1OCC(=O)Nc1ccc2[nH]ncc2c1	27.5%	6.5%	3.5%	-14.3%	x	x
CN1CCN(C(=S)c2cn(Cc3ccccc3)c3ccccc23)CC1	-31.3%	-8.6%	-9.4%	6.5%	-1.1%	u
COc1ccc(OCC(=O)Nc2cccc3cccnc23)cc1	-20.3%	17.5%	0.9%	-2.4%	-12.7%	-16.4%
C[C@H](CN1c2ccccc2Sc2cccnc21)N(C)C	x	x	x	x	17.5%	-12.1%
SMILES	a7 integrin act	Mito fusion act	uPA surface inh	BCR signal inh	VP16 counter	RORg inh
CC(=O)c1c(COC(=O)c2cccc(C)c2)nc2ccccc2[n+]1[O-]	25.1%	16.8%	-2.8%	2.0%	-29.3%	14.8%
CCOC(=O)c1ccc2c(c1)N(Cc1ccccc1C)C(=O)c1ccccc1S2=O (stereo not given)	-4.6%	-1.5%	x	0.8%	22.4µM*	-20.5%
CCCCn1c(-c2cc(Cl)ccc2OC)n[nH]c1=S	0.9%	-4.7%	x	x	10µM*	3.16µM*
Oc1ccc(-c2csc(Nc3ncccn3)n2)c(O)c1	8.1%	3.2%	-7.7%	u	-12.6%	0.3%
Cc1nc(NCc2ccccc2)c2nc(-c3ccccc3)n(CC(C)(C)CN(C)C)c2n1	x	x	x	x	-13.0%	14.1µM*
COc1ccc(CCCc2n[nH]c(=S)o2)cc1C	13.5%	-1.5%	-4.9%	2.7%	-2.2%[10 µM]	10µM*
C=CCn1c(C)cc(C(=O)COC(=O)COc2ccccc2C#N)c1C	18.2%	-20.0%	1.0%	-3.4%	1.2%	-0.3%
S=C(NCc1ccccc1)Nc1ccc(Oc2ccccc2)cc1	-2.5%	-9.0%	17.1%	u	14.1µM*	12.6µM*
COc1ccc2[nH]c(C)c(C(=O)CN(C)CC3OCCO3)c2c1	-4.9%	0.3%	1.3%	2.8%	6.6%	-6.3%
CCOC(=O)CCS(=O)(=O)c1nc(-c2ccccc2)cc(C(F)(F)F)n1	-46.6%	-26.2%	0.0%	u	u	24.2%
Cc1cccc(C(=O)Nc2nnc(C3=COCCO3)o2)c1	-14.5%	1.0%	3.3%	u	1µM*	0.501µM*
O=C(CCCc1ccccc1)NC1CC(=O)N(c2ccc(Cl)cc2)C1 (stereo not given)	x	x	x	4.7%	x	x
COc1ccc(NS(=O)(=O)c2ccc(O)c(NC(=O)c3cc4c(C)nn(-c5ccc(F)cc5)c4s3)c2)cc1	-1.8%	-0.8%	0.7%	0.3%	22.4µM*	u
CC(C)(C)c1ccc(C(=O)NCCCN2CCN(CCCNC(=O)c3ccc(C(C)(C)C)cc3)CC2)cc1	-52.8%	-19.0%	-17.3%	3.0%	12.6µM*	7.08µM*
Cc1ccc(C(=O)c2cn(Cc3ccc(Cl)cc3)c3nc(C)ccc3c2=O)cc1	x	u	x	-1.2%	x	x
N#Cc1cc([N+](=O)[O-])ccc1N1CCN(c2ccccc2O)CC1	3.7%	-3.9%	5.9%	0.2%	-0.4%[10 µM]	u
COc1cc(Nc2nc(SCc3cccc(Cl)c3)nc3ccccc23)cc(OC)c1	x	x	x	26.4%	x	x
O=C(Nc1nccs1)C1CCN(S(=O)(=O)c2c(Cl)cccc2Cl)CC1	2.1%	19.0%	3.9%	u	9.0%	8.91µM*
C[C@@H]1CN=C2N(CCNC(=O)CCC3CCCCC3)[C@H](Cc3ccc(O)cc3)CN21	-18.4%	-4.0%	1.1%	-18.9%	1.1%	16.6%
S=c1[nH]nc(-c2ccc(Cl)cc2)n1/N=C/C=C/c1ccco1	3.0%	1.8%	1.1%	13.5%	-7.7%	u
CCc1ccc2c(c1)C1(NN=C(c3ccc(C)cc3)S1)C(=O)N2 (stereo not given)	-10.5%	-3.2%	-8.1%	u	3.55µM*	3.98µM*
CCOC(=O)C(C)/C(C)=N\Nc1ccc([N+](=O)[O-])cc1[N+](=O)[O-] (stereo not given)	-34.6%	-6.6%	-5.1%	10.2%	-23.8%	u
O=C(Nc1ncccc1O)c1cccc(S(=O)(=O)N2CCCc3ccccc32)c1	17.6%	u	-0.6%	-0.1%	x	x
Cc1ccc(/C=C(\C#N)c2nc3ccccc3[nH]2)s1	u	-1.5%	-24.5%	u	10µM*	u

Screening results from PubChem.
